Screens deposited in PubChem BioAssay by National Center for Advancing Translational Sciences (NCATS).
ERK EGF block = inhibitors of EGF-stimulated ERK signaling pathway. 0.41% of 130,000 active. HEK293-V1b, EGF-stimulated phospho-ERK AlphaScreen. Potency, µM (highest dose often 11.5 µM), actives largely listed as inhibitors. AID 1454; further: nearly all actives have a fitted effect of over 55% in size
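Homogeneous cell-based phospho-ERK assay: HEK293/V1b cells in 1% FBS, compound 30 min then EGF 5 min, AlphaScreen luminescence. Activity normalized between DMSO and 25 nM EGF controls; AC50 from Hill modelling.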
HttQ103 aggreg = mutant huntingtin aggregation inhibition; PC12 HttQ103-GFP aggregates, Acumen cytometry, 40 h; Potency, µM (series often up to 46.1 µM), usual class: inhibitors; 1.1% of 220,000 active; AID 1688; further: nearly all actives have a fitted effect of over 60% in size
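PC12/HTTQ103-GFP, ecdysone-inducible; teb 100 nM; cpd qHTS titration; GFP aggregates read on laser cytometer, Ex 488/Em 500-530 nm.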
HTT ATP protect = cytoprotection in Huntington HTT-Q103 PC12 cell model; PC12 HTT-Q103 induced, cytoprotection, ATP luminescence, 40 h; Potency, µM (doses to about 56.4 µM), most hits filed as activators; 0.14% of 230,000 active; AID 1471; further: nearly all actives have a fitted effect of over 45% in size
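Rat PC12, Q103 Htt exon1-GFP fusion, ecdysone promoter; tebufenozide inducer 100 nM final; compound titration; qHTS, 1500 cells/well; ATPlite luminescent read.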
GLA inh pH 4.5 = alpha-galactosidase A (human) inhibition, pH 4.5; purified enzyme, 4-MU-alpha-Gal fluorescence, pH 4.5; P06280; 230,000 tested, under 10 active; activity change, negative = inhibition, % at 105 µM
GLA spleen mod = inhibitors or activators of human alpha-galactosidase in spleen homogenate; 0.008% of 240,000 active; human spleen homogenate, 4MU-alpha-Gal fluorescence, 40 min; P06280; Potency, µM (top dose mostly 80 µM), hits mostly inhibitors; AID 2107
Target sequence (P06280 32-429 limits assumed): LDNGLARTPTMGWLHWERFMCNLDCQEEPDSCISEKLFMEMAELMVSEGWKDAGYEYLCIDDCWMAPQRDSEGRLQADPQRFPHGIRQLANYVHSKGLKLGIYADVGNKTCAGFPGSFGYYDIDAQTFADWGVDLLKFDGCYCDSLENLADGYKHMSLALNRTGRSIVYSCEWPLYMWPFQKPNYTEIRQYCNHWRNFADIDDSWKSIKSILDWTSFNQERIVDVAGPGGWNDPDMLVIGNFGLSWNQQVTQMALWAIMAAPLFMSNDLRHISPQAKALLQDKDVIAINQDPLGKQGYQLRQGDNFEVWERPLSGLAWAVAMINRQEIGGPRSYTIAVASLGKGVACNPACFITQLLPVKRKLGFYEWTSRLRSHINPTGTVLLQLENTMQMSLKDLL
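Human spleen homogenate (1 ug) as enzyme source, 4-methylumbelliferyl-alpha-D-galactopyranoside 1 mM final, citrate/phosphate pH 5.0 with 0.01% Tween-20. Compounds 40 min at 37C, NaOH/glycine stop; fluorescence Ex 365/Em 440, Hill-fit AC50.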
Large screens that a line does not name were inactive; ! = not active in a repeat. Rows were chosen to be rich in hits. Some 1.2% of all compounds tested hit in one or more screens of this group. The call rests on the fitted dose curve; in most records, active means well fitted curve in the direction sought with a large enough effect; inconclusive means small, poorly fitted or top-dose-only effect, or another doubt; inactive means no such curve, though single readings can be large; an effect the other way counts as inactive or inconclusive.

c1ccc(CNc2ncnc3ccc(-c4ccoc4)cc23)cc1	none (no result: ERK EGF block, HttQ103 aggreg, GLA inh pH 4.5)
CC(C)(C)c1ccc(C2CC2C(=O)N/N=C\c2ccc[nH]2)cc1 (centres undefined)	HttQ103 aggreg 2.5µM
CCCCn1c(-c2nonc2N)nc2ccccc21	HttQ103 aggreg inconclusive (no result: ERK EGF block)
Cc1noc(C)c1COC(=O)Cc1ccc(Cl)c(Cl)c1	HttQ103 aggreg 0.79µM (no result: ERK EGF block)
Cn1c(=O)c2c(ncn2C[C@@H](O)CO)n(C)c1=O	HTT ATP protect inconclusive
CCOCCn1c(N2CCCN(C)CC2)nc2ccccc21	none (no result: ERK EGF block, GLA inh pH 4.5, GLA spleen mod)
CC1CCCc2sc3ncn(N)c(=N)c3c21 (centres undefined)	HttQ103 aggreg 1.4µM (no result: GLA inh pH 4.5)
CCCC[C@H]1CCCO[C@@](C(=O)NCc2cc(C)n(C)n2)(C(F)(F)F)C1	none (no result: ERK EGF block, HttQ103 aggreg, HTT ATP protect, GLA inh pH 4.5)
O=C1/C(=C\c2cccs2)CCC/C1=C/c1cccs1	none (no result: ERK EGF block, GLA inh pH 4.5, GLA spleen mod)
CCOC(=O)c1cccc(N)c1	none (no result: ERK EGF block, GLA inh pH 4.5, GLA spleen mod)
N#Cc1ccccc1OC[C@H](O)CNCCNC(=O)Nc1ccccc1	HTT ATP protect 32µM (no result: HttQ103 aggreg)
O=C(COc1ncnc2ccc(Br)cc12)Nc1ccc(N2CCOCC2)cc1	none (no result: ERK EGF block)
CCCCCCC1/C(=N/O)CCC1C(=O)OC (centres undefined)	HttQ103 aggreg 4µM (no result: ERK EGF block)
CC(C)[C@@H]1O[C@H](/C=C\c2ccccc2)OCC1(C)C	none (no result: ERK EGF block, HttQ103 aggreg, GLA inh pH 4.5, GLA spleen mod)
CC[C@H](C)[C@H](NC(=O)[C@H](C)NC(=O)[C@H](Cc1cnc[nH]1)NC(=O)[C@@H]1CCCN1C(=O)CNC(=O)[C@H](CC(C)C)NC(=O)[C@H](CC(C)C)NC(=O)[C@H](Cc1ccc(O)cc1)NC(=O)CNC(=O)[C@H](C)NC(=O)[C@H](CO)NC(=O)[C@H](CC(N)=O)NC(=O)[C@H](CC(C)C)NC(=O)[C@@H](NC(=O)[C@H](Cc1c[nH]c2ccccc12)NC(=O)CN)[C@@H](C)O)C(=O)N[C@@H](CC(=O)O)C(=O)N[C@@H](CC(N)=O)C(=O)N[C@@H](Cc1cnc[nH]1)C(=O)N[C@@H](CCCNC(=N)N)C(=O)N[C@@H](CO)C(=O)N[C@@H](Cc1ccccc1)C(=O)N[C@@H](CO)C(=O)N[C@@H](CC(=O)O)C(=O)N[C@@H](CCCCN)C(=O)N[C@@H](Cc1cnc[nH]1)C(=O)NCC(=O)N[C@@H](CC(C)C)C(=O)N[C@H](C(N)=O)[C@@H](C)O	none (no result: ERK EGF block, HttQ103 aggreg, HTT ATP protect, GLA inh pH 4.5)
O=C(c1cccc(F)c1)N1CCC2(CCCN(C(c3ccccc3)c3ccccc3)C2)CC1	none (no result: HttQ103 aggreg, GLA inh pH 4.5)
O=C(NN1C(=O)c2ccccc2NC1c1ccc([N+](=O)[O-])o1)c1ccc(Br)cc1 (centres undefined)	HttQ103 aggreg inconclusive, HTT ATP protect 6.3µM
Cc1ccccc1N1C(=O)CC(Sc2nnc(-c3ccccc3)o2)C1=O (centres undefined)	HttQ103 aggreg 22µM (no result: ERK EGF block)
O=S(=O)(Nc1nc2ccccc2nc1Cl)c1ccc(Br)cc1	HttQ103 aggreg 10µM
CC(C)C[C@H](NC(=O)[C@H](Cc1ccccc1)NC(=O)[C@@H]1CCCN1C(=O)[C@H](CC(=O)O)NC(=O)[C@@H]1CCC(=O)N1)C(=O)N[C@@H](CCCN=C(N)N)C(=O)N[C@@H](Cc1ccccc1)C(N)=O	none (no result: ERK EGF block, HttQ103 aggreg, HTT ATP protect, GLA inh pH 4.5)
CCn1cc(C2=NOC(C(=O)Nc3cccc(C(C)=O)c3)C2)c(C)n1 (centres undefined)	HttQ103 aggreg 0.79µM (no result: ERK EGF block)
CC1=C(C(=O)OCc2ccc3c(c2)OCO3)C(c2ccc(O)c([N+](=O)[O-])c2)NC(=O)N1 (centres undefined)	HttQ103 aggreg 7.1µM (no result: HTT ATP protect)
COc1ccc(NC(=O)N2CC[C@@]3(CCCN(C(=O)c4c(C)noc4C)C3)C2)cc1	none (no result: HttQ103 aggreg, GLA inh pH 4.5)
CC1(OC(=O)c2ccc(Cl)nc2)C(=O)C=c2cc(-c3ccsc3)ncc2=C1OC(=O)C1CCCC1 (centres undefined)	none (no result: ERK EGF block, HttQ103 aggreg)
Oc1cccc2ccc(Nc3ccccn3)nc12	HttQ103 aggreg 3.5µM (no result: ERK EGF block)
N#CC(C#N)=c1ccc2c(c1)N1C3=C(CCCC3)CC3CCCCC31N=2 (centres undefined)	none (no result: ERK EGF block)
COc1ccc(OC)c(NC(=O)C2CCN(c3cc(-c4ccccc4)nc4ncnn34)CC2)c1	none (no result: ERK EGF block)
O=C1CCCc2nc(N3CCN(Cc4ccccc4)CC3)ncc21	HttQ103 aggreg 11µM (no result: ERK EGF block)
CCCCc1ccc(S(=O)(=O)NCCc2ccncc2)cc1	HttQ103 aggreg inconclusive (no result: ERK EGF block)
COc1ccc(C)cc1N1C(=N)/C(=C2/Nc3ccccc3S2)C(c2ccccc2)C1=O (centres undefined)	ERK EGF block 20µM, HttQ103 aggreg inconclusive
Cc1cccc2nc(-c3ccco3)c(Nc3ccccc3)n12	none
Cc1ccc2nc(N)[nH]c(=O)c2c1Sc1ccncc1	none (no result: ERK EGF block, GLA inh pH 4.5, GLA spleen mod)
CC(=O)N1N=C(c2ccco2)CC1c1cccs1 (centres undefined)	HttQ103 aggreg inconclusive (no result: ERK EGF block)
Cc1[nH]c2ccccc2c1/C=C/C(=O)c1ccncc1	HTT ATP protect 4µM
O=C(CNC(=O)c1ccc(S(=O)(=O)N2CCCC2)cc1)N/N=C/c1c(Cl)cccc1Cl	HttQ103 aggreg 11µM
O=[N+]([O-])c1cc(Cl)cc(/C=N\Nc2ccccn2)c1O	HttQ103 aggreg 2.2µM (no result: ERK EGF block)
